Screening data deposited in PubChem by several laboratories.
A selection: hits, their analogues and other compounds. The true share with any hit is near 2.5%.
Jurkat NFkB inh – lowers PMA/ionomycin-induced NF-kB signal in Jurkat cells; PMA/ionomycin-induced NF-kB luciferase reporter, luminescence; inhibition, % at 4 µM; 330,000 tested, 0.53% active; in the data active = inhibition above about 50%
ANO1 activ – activates or potentiates the mouse TMEM16A chloride channel. AID 623877. B-score at 10 µM. 340,000 tested, 0.3% active. Q8BHY3. HEK293 TMEM16A/YFP-H148Q/I152L, iodide quench fluorescence; hits give low values;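 active = fluorescence-ratio B-score plate-corrected deviation score at least 3 library SD below zero, with starting fluorescence score within 5 deviations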;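 also: channel opened by trigger with iodide after compound preincubation; score built on the fluorescence ratio of max minus min over baseline; more negative score means more quench and so TMEM16A activation or potentiation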
Target sequence (Q8BHY3 whole entry, looked up): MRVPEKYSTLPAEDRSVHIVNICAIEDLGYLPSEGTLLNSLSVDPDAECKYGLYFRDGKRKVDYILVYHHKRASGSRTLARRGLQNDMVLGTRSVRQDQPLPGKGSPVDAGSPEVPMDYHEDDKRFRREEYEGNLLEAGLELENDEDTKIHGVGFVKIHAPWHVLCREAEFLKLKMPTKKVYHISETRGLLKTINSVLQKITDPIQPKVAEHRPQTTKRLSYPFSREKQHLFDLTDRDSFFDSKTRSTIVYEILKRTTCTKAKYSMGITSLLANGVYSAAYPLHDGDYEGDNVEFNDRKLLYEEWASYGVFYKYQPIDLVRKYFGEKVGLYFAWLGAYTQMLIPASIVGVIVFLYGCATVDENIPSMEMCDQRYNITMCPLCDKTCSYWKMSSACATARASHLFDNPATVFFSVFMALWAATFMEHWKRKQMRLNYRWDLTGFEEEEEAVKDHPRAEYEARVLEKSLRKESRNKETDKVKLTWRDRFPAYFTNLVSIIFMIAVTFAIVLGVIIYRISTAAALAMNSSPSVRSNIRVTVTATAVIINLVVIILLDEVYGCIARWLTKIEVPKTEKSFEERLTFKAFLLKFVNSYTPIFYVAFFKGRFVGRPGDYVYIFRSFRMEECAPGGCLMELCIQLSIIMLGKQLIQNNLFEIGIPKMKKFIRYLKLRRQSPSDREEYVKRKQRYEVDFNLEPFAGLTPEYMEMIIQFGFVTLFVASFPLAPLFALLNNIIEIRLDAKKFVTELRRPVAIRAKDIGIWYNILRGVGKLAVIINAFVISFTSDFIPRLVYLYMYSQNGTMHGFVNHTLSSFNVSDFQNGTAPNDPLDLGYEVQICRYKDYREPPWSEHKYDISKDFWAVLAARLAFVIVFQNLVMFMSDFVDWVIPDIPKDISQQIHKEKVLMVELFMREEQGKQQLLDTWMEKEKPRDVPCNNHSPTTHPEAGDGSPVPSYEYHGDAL
ANO1 block – mouse TMEM16A channel inhibition, primary screen | Q8BHY3 | AID 588511 | 310,000 tested, 1.2% active | normalized B-score (activity score, 25-100; higher = stronger inhibition) at 10 µM | HEK293 TMEM16A/YFP iodide influx fluorescence, ionomycin;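 active = ratio plate-corrected score three or more library SD toward inhibition, starting fluorescence score within five deviations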;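 also: score derived from kinetic fluorescence span divided by baseline fluorescence per well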
KLF5 inh – kruppel-like factor 5 inhibition | DLD-1 KLF5 promoter-luciferase reporter, luminescence | inhibition, % at 5 µM | 290,000 tested, 0.23% active | AID 1700;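 active = inhibition above a per-plate limit of that plate's mean compound inhibition plus 3 SD, cut at about 60% in these data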;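 also: higher means less KLF5 promoter-driven luciferase light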
697 NFkB inh – inhibitors of the PMA/ionomycin-induced NF-kB reporter in 697 B cells; 330,000 tested, 0.33% active; inhibition, % at 4 µM; 697 B-cell NF-kB luciferase reporter, 16 h; in the data active = inhibition above about 35%
aSyn 5UTR inh – 5' untranslated region of α-synuclein, MLPCN primary screen. alpha-synuclein 5'UTR reporter, inhibitor activity. inhibition, % (tested at 7.5 µM). 300,000 tested, 0.82% active. AID 1813; in the data active = inhibition above about 60%;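 also: H4 neuroglioblastoma cells stably carrying SNCA 5'UTR luciferase fusion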
697 NFkB conf – inhibitors of the PMA/ionomycin-induced NF-kB reporter in 697 B cells, retest; inhibition, % at 4 µM; shares compounds with 697 NFkB inh; 2,000 tested, 35% active; 697 B-cell NF-kB luciferase, 16 h; in the data active = inhibition mostly above about 28%, no sharp cut-off; inactive = mostly below about 22%
A number is an active result; i = inactive; nt = not tested or not shown.

SMILES	Jurkat NFkB inh	ANO1 activ	ANO1 block	KLF5 inh	697 NFkB inh	aSyn 5UTR inh	697 NFkB conf
CCn1c(=O)cc(SCC(=O)N2CCN(C)CC2)c2ccccc21	i	i	i	i	42	i	34
COc1cc2[nH]c(=O)n(CCCCCC(=O)NC3CCCC3)c(=O)c2cc1OC	i	i	i	i	i	i	nt
NC(=O)C1CCN(C(=O)COc2ccc3ccccc3c2Br)CC1	i	i	i	i	57.4	i	59.5
Cc1ccccc1NS(=O)(=O)c1cc2c3c(c1)CC(=O)N3CCC2	i	i	i	i	i	i	nt
O=[N+]([O-])c1ccccc1COc1ccc(Cl)c2cccnc12	i	i	i	i	i	i	i
COc1cc(CN(C2CCCCC2C)S(=O)(=O)c2ccc(S(=O)(=O)NC3CC3)cc2)cc(OC)c1OC (configuration not stated)	i	i	i	i	36	i	i
COCCN(Cc1nc(-c2ccc(-c3ccccc3)cc2)oc1C)C(C)C	i	i	i	i	i	i	i
O=C(/C=C/c1ccc(O)c(O)c1)c1ccccc1O	i	i	100	i	i	i	i
COCc1[nH]nc2c1C(c1cccc(OC)c1)C(C#N)=C(N)O2 (configuration not stated)	i	i	i	i	i	i	nt
CCN1CCN(C(=O)CSc2cc(=O)n(CC)c3ccccc23)CC1	i	i	i	i	39	i	54
Cc1ccc(C(=O)Oc2oc(-c3ccccc3)nc2C=Nc2ccc(N(C)C)cc2)cc1	i	i	i	i	35	i	i
CC1CCN(C(=O)CCCOc2cc(=O)n(C)c3ccccc23)CC1	i	i	i	i	38.3	i	37.5
O=C(Nc1cccc(Oc2ccc3c(c2)C(=O)NC3=O)c1)c1cccs1	i	i	i	i	39.2	i	13.6
NC(=S)Nc1ncc(C(F)(F)F)cc1Cl	i	i	i	i	47	i	i
COc1ccc(/C=N/OCC(=O)NC(c2ccccc2)c2ccccc2)cc1OC	i	i	i	i	68.4	i	38.5
COC(=O)CSc1nnc(-c2sc3ccccc3c2Cl)o1	i	i	i	i	40.4	i	42.5
COc1ccc(OC)c(S(=O)(=O)Nc2ccc(-c3ccc4nncn4n3)cc2)c1	i	i	i	nt	35	i	i
Cc1cccc2cc(CN(Cc3ccco3)C(=O)c3ccncc3)c(=O)[nH]c12	i	i	i	i	35.7	i	i
CC(C)N1C(=O)S/C(=C/c2ccc3c(c2)n(C)c(=O)n3C)C1=O	i	i	i	i	47.1	i	40.4
CCc1ccc(/C=C2\SC(=S)N(CCCC(=O)Nc3ccccn3)C2=O)cc1	i	i	i	i	76	73	58
Nc1ccc2nc(-c3ccccc3)sc2c1	i	i	i	i	i	i	i
O=C(CSc1nc2ccccc2n1-c1ccccc1)Nc1ncc(Cl)cc1Cl	i	i	i	i	i	i	i
COc1ccccc1/C=C1\SC(=S)N(CC(=O)Nc2nnc(C)s2)C1=O	i	nt	i	i	72	i	i
Cc1ccc(Cc2cnc(NC(=O)c3cccs3)s2)cc1	i	i	i	i	i	i	i
CCOc1ccc(N/C=C/C(=O)c2ccccc2)c([N+](=O)[O-])c1	i	i	i	i	i	86.7	i
SMILES	Jurkat NFkB inh	ANO1 activ	ANO1 block	KLF5 inh	697 NFkB inh	aSyn 5UTR inh	697 NFkB conf
CCCCn1c(SCC(=O)c2cc(OC)ccc2OC)nc2cc(S(N)(=O)=O)ccc21	i	i	i	i	i	i	nt
Cc1cn(-c2cc(C(=O)Nc3ccc(C)c(NC(=O)C(=O)c4c[nH]c5ccccc45)c3)cc(C(F)(F)F)c2)cn1	i	i	i	nt	37	66	i
CN(C)CC(C)(C)CNS(=O)(=O)c1ccc(OC(F)(F)F)cc1	i	i	i	i	i	i	nt
CC1Cc2ccccc2N1S(=O)(=O)c1cccc(C(=O)N2CCN(c3ncccn3)CC2)c1 (configuration not stated)	i	i	i	i	i	i	i
COc1ccc(CCNC(=O)CN(c2cc(C)cc(C)c2)S(=O)(=O)c2c(C)noc2C)cc1OC	i	i	i	i	i	i	nt
O=C(O)c1cccc(Nc2ncnc3sccc23)c1	i	i	i	i	52	i	i
NS(=O)(=O)c1ccc(NC(=O)c2cc(-c3cc(Cl)ccc3O)n[nH]2)cc1	i	i	i	i	i	i	nt
CCOc1ccccc1NC(=O)CCSc1nc2n[nH]c(C)c2c(=N)n1-c1ccccc1Cl	i	i	i	i	i	i	nt
CCOC(=O)C1CCN(C(=O)CSc2cc(=O)n(CC)c3ccccc23)CC1	i	i	i	i	i	i	nt
CCOc1ccc(CN(C)CC(=O)NCc2ccc(F)cc2)cc1	i	i	i	i	i	i	nt
O=C(NNC1=Nc2cccc3cccc1c23)c1ccc(Br)cc1	nt	i	i	i	nt	i	nt
CC1=Nc2cc(C(=O)N3CCCC3)ccc2Sc2c(C)ccc(C)c21	i	i	i	i	i	i	i
CC(C)C[C@H]1CN=C(Nc2ccccc2)N1CCc1ccc(F)cc1	i	i	i	nt	i	nt	nt
COc1cc(-c2[nH]nc3c2C(c2ccco2)C(C#N)=C(N)O3)cc(OC)c1OC (configuration not stated)	i	i	i	i	56.9	i	37.1
Cc1c(CCC(=O)N2CCC(C(=O)O)CC2)c(=O)oc2cc3oc4c(c3cc12)CCCC4	i	i	i	i	49	74	47
CC[C@]12c3[nH]c4ccc(Cl)cc4c3CCN1C(=O)[C@@H](CC(=O)NCCC1=CCCCC1)C[C@@H]2C(=O)N1CCN(C(=O)c2ccco2)CC1	nt	nt	nt	nt	i	nt	nt
C/C(=N\OCC(=O)NC12CC3CC(CC(C3)C1)C2)c1cc2ccccc2o1	i	i	i	i	i	i	nt
N#CCc1ccccc1C(=O)OCC(=O)N(Cc1ccccc1)Cc1ccccc1	i	i	nt	nt	i	nt	nt
O=C(Nc1nccs1)c1ccc(Br)cc1	i	i	i	i	i	i	nt
CC1(C)C[C@H]2C3=CCC4[C@@]5(C)CC[C@H](O)[C@@](C)(CO)C5CC[C@@]4(C)[C@]3(C)C[C@@H](O)[C@@]2(CO)[C@@H](O)[C@@H]1O (some centres not stated)	i	i	nt	nt	i	nt	nt
CCn1c2ccccc2c2cc(NC(=O)COc3ccc(OC)cc3)ccc21	i	i	i	i	i	i	nt
O=C(CCCN1C(=O)S/C(=C\C=C\c2ccccc2)C1=O)Nc1ccc(C(=O)O)cc1	i	i	i	i	48	i	53
CN(CC(=O)NCCCN1CCOCC1)S(=O)(=O)c1ccc(Cl)cc1	i	i	nt	nt	i	nt	nt
COc1ccccc1N1CCN(C(=O)c2cccc(S(=O)(=O)N3CCCCCC3)c2)CC1	i	i	nt	nt	i	nt	nt
O=C(O)c1ccc(-c2noc(-c3ccc(F)cc3)n2)cc1	i	i	i	nt	i	i	i
O=C(Cc1n[nH]c(=O)c2ccccc12)OCC(=O)c1ccc(F)cc1	i	i	i	nt	i	i	nt
Cc1cc2ccccn2c1C(=O)c1ccc(NN)c([N+](=O)[O-])c1	i	i	i	i	45.4	i	42.1
